From PubChem BioAssay AID504834 (National Center for Advancing Translational Sciences (NCATS), 2011)
Hit rate of the full screen: of about 320,000 compounds, about 22,000 (6.9%) were called active. Inconclusive results (about 27%) are left out. The sample as a whole holds a higher share of actives than the screen did. Unmarked numbers belong to inactive results. The call rests on the fitted dose curve; in most records, active means well fitted inhibition curve with a large enough effect; inconclusive means small, poorly fitted or top-dose-only effect, or another doubt; inactive means no such curve, though single readings can be large or run the other way.

assay: Primary qHTS for delayed death inhibitors of the malarial parasite plastid, 96 hour incubation; conditions: P. falciparum luciferase reporter growth; series mostly up to 28.7 µM; activity change, negative = inhibition: at the top concentration
In short: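 Two parasite generations (96 h, 37 C, 5% CO2) of compound exposure in infected erythrocytes (0.05% parasitemia, 2% hematocrit). Luciferase-reporter P. falciparum; decreased luminescence indicates inhibited growth, aimed at apicoplast-acting delayed death.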
On the % scale 0 is the no-effect control and ±100 the full control effect; potency means the concentration at half of the fitted maximal effect.

Row | Structure (SMILES) | activity change, negative = inhibition [%] | Potency
1 | CCC(=O)NCc1cc(-c2nn(C)c(=O)c3ccccc23)ccc1OC | 28.6 | 
2 | COc1ccc(CCNc2nc(-c3cccc(NC(C)=O)c3)cs2)cc1OC | 4.61 | 
3 | COc1ccc(-n2c(=S)[nH]c3sc4c(c3c2=O)CCc2ccccc2-4)cc1 | -104 | 
4 | CC(=O)c1sc(NC(=O)c2ccc(C)cc2)nc1C | 102 | 
5 | O=C(Nc1ccc(Br)cc1)c1cc(S(=O)(=O)Nc2ccccn2)ccc1Cl | 9.51 | 
6 | O=C(OC(C(=O)NC1CCCC1)c1ccc(F)cc1)c1ccno1 (configuration not stated) | 13.4 | 
7 | CCN(CC)CCCNC(=O)c1cc2c(=O)[nH]c3ccc(C)cc3c2s1 | 26.3 | 
8 | O=C(O)/C=C\C(=O)Nc1ccc(OCc2ccccc2)cc1 |  | 4.15 µM (active)
9 | Cc1ccccc1CC1(CO)CCCN(Cc2ccc3c(c2)OCCO3)C1 (configuration not stated) |  | 14.7 µM (active)
10 | COc1cccc(NC(=O)NCCN2CCCCC2)c1 | -37 | 
11 | COc1ccccc1C(=O)NNC(=O)CCN1C(=O)/C(=C\c2ccccc2)SC1=S | -14.8 | 
12 | CCCCNc1nc2c(c(=O)[nH]c(=O)n2C)n1CCOc1ccccc1 | -22.4 | 
13 | CNS(=O)(=O)c1cccc(C(=O)NC2CCCc3ccccc32)c1 (configuration not stated) | -8.59 | 
14 | COc1ccc(NC(=O)C2CCCN(S(=O)(=O)c3cccc4cccnc34)C2)cc1 (configuration not stated) | 63.6 | 
15 | Clc1ccc2c(c1)C1=C(C(c3ccncc3)O2)C(c2ccc(Br)cc2)n2ncnc2N1 (configuration not stated) |  | 3.29 µM (active)
16 | CCn1cc(C(=O)NCc2ccc3c(c2)OCO3)c2cc(OC)c(OC)cc2c1=O | 12 | 
17 | Cc1ccc(NC(=O)Cc2nc(COC(=O)C(C)NS(=O)(=O)c3ccc(C)cc3)cs2)cc1 (configuration not stated) | 21.2 | 
18 | COc1ccc(N2CCN(C(=O)CCNC(=O)c3ccc(Br)cc3)CC2)cc1 | -2.69 | 
19 | COc1cccc(CNC(=O)C2CCN(S(=O)(=O)c3cccc4cccnc34)CC2)c1 | 13.2 | 
20 | CSc1c(SCc2ccccc2)cnn(Cc2ccccc2)c1=O |  | 9.28 µM (active)
21 | Cc1cc2c(cc1C)N(C(=O)CN1C(=O)c3ccccc3C1=O)C(C)(C)c1ssc(=S)c1-2 |  | 8.28 µM (active)
22 | O=C(/C(=C/c1cccc(Cl)c1)c1nc2ccccc2[nH]1)c1ccccc1 |  | 11.7 µM (active)
23 | COc1ccc(C(C)NC(=S)NC2CCCCC2)cc1OC (configuration not stated) |  | 10.4 µM (active)
24 | CCn1c(SCC(=O)N/N=C/c2ccccc2OCC(=O)O)nnc1-c1ccc(C(C)(C)C)cc1 | 2.33 | 
25 | O=C(NCc1ccccc1)C1=C[C@H](C2CC2)C[C@H](OCc2ccc(CO)cc2)O1 | -19.2 | 
26 | COc1ccc(-c2nnc(NC(=O)CS(=O)(=O)c3ccc(Cl)cc3)o2)c(OC)c1 |  | 8.28 µM (active)

Row | Structure (SMILES) | activity change, negative = inhibition [%] | Potency
27 | O=C(NCCCN1CCOCC1)c1ccccc1NS(=O)(=O)c1ccc(Br)cc1 | -14.4 | 
28 | Brc1ccc(C2CC(c3ccccc3)=Nc3ccccc3N2)cc1 (configuration not stated) | -26 | 
29 | N/C(=N\S(=O)(=O)c1ccc(Cl)cc1)N1CCOCC1 | -3.64 | 
30 | Cc1cc(C)nc(Nc2n[nH]c(-c3ccccc3N)n2)n1 | 227 | 
31 | CCc1ccc(NC(=O)CSc2nc3ccccc3c(=O)n2CCN2CCOCC2)cc1 | -19.2 | 
32 | CCCCCC1CC(COc2ccccc2)OC1=O (configuration not stated) | 35.3 | 
33 | Cc1ccc(SCc2c(C(=O)N/N=C/c3cccnc3)nnn2-c2nonc2N)cc1 | -6.32 | 
34 | CCC1CCCCN1C(=S)Nc1ccc(SC(F)F)cc1 (configuration not stated) | -14.4 | 
35 | CCOc1ccc(CN2CCN(CCCc3ccccc3)C(CCO)C2)cc1 (configuration not stated) | 32.4 | 
36 | COc1ccc(N(CC(=O)Nc2cc(OC)cc(OC)c2)S(=O)(=O)c2c(C)n[nH]c2C)cc1 | 3.89 | 
37 | CC(=O)N(C)c1ccc(NC(=O)C(F)(F)F)cc1 | -17.5 | 
38 | CCOc1ccccc1N1C(=O)CC(Sc2nccc(C)n2)C1=O (configuration not stated) | -19.9 | 
39 | CCOc1ccc2c(c1)C(c1ccc(C)cc1)=NNC(c1ccc(C)cc1)=N2 | -7.17 | 
40 | CCOC(=O)c1nnn(-c2nonc2OC)c1-c1ccccc1 | -1.93 | 
41 | CC(CN1CCC(n2nccc2NC(=O)C2CCCC2)CC1)c1ccccc1 (configuration not stated) |  | 9.28 µM (active)
42 | COc1ccccc1CCNC(=O)C1CCN(C(=O)/C=C/c2ccccc2)CC1 | 118 | 
43 | COCCNc1ccc(-c2n[nH]c(=O)c3ccccc23)cc1[N+](=O)[O-] | 28.5 | 
44 | O=C(Nc1ccc(-c2csc(Nc3cccc(C(F)(F)F)c3)n2)cc1)c1cccc(C(F)(F)F)c1 |  | 8.28 µM (active)
45 | O=C(NN1C(=O)C2CCCCC2C1=O)c1ccco1 (configuration not stated) | 83.6 | 
46 | Cn1cc(CCC(=O)N2CCCC(C(=O)c3ccc(C(C)(C)C)cc3)C2)cn1 (configuration not stated) | 0.855 | 
47 | O=C(Cn1c(NCCO)nc2ccccc21)c1ccc(Cl)cc1Cl | 26.7 | 
48 | O=C(COC(=O)c1ncc(Cl)c(Cl)c1Cl)NNC(=O)c1ccccc1 | -2.5 | 
49 | COc1ccccc1NC(=O)CCC(=O)OC(C)C(=O)c1ccccc1 (configuration not stated) | -3.12 | 
50 | CC(C)c1cc(CN2CCOCC2)cc(C(C)C)c1O |  | 10.4 µM (active)
51 | Cc1sc(NC(=O)c2ccc3ncsc3c2)c(C(N)=O)c1C | 202 | 
52 | COc1cccc(CN2CCN(Cc3ccc4cccc(F)c4n3)CC2CCO)c1 (configuration not stated) | 24.6 | 
